Data from PMC4552634, “A New Set of Chemical Starting Points with Plasmodium falciparum Transmission-Blocking Potential for Antimalarial Drug Discovery” (PLoS ONE, 2015).
The campaign covered roughly 13,000 compounds. About 3,200 (25%) showed an effect of 50% or more. The list shows a part of the results.

system: P. falciparum stage V gametocytes; parameters: BacTiter-Glo ATP luminescence viability of purified stage V gametocytes in 384-well plates, per cent inhibition versus DMSO; settings: 48 h, 5 µM; inhibitor

| SMILES | % Inhibition [%] |
| --- | --- |
| COc1cc2c(cc1S(=O)(=O)c1ccc(NC(=O)Nc3ccc(F)cc3)cc1)CCN(C)CC2 [TCMDC-141793] | 32.2 |
| Cc1ccc(-c2nnc(Nc3ccc(OCC(N)=O)cc3)c3ccccc23)cc1S(=O)(=O)NCC1CCCO1 (stereo not drawn) [TCMDC-125617] | -6.517 |
| COc1ccc2nccc([C@@H](O)CN3CCC(NCC(O)Cc4ccccc4)CC3)c2c1 (some centres unmarked) [TCMDC-140702] | 11.24 |
| Cc1cnc(NCCc2ccc(F)cc2)nc1NCCC(=O)Nc1ccccc1 [TCMDC-134850] | 59.7 |
| CCCCCCNc1cc(C)nc(/N=C(\N)Nc2cccc(C(F)(F)F)c2)n1 [TCMDC-138510] | 79.07 |
| Fc1ccc2nc(-c3ccc(-c4ccc(CNCCc5cccnc5)cc4)s3)[nH]c2c1 [TCMDC-132875] | -31.32 |
| Cc1cc(OCCCN2CCC(NS(=O)(=O)c3cc(Br)c(Cl)s3)CC2)c2ccccc2n1 [TCMDC-136280] | -17.93 |
| O=C(c1cc(-c2ccco2)[nH]n1)N1CCN(S(=O)(=O)c2ccc(Br)cc2)CC1 [TCMDC-124699] | -28.22 |
| O=[N+]([O-])c1cccc(CNCC2CCN(Cc3ccc4ccccc4c3)CC2)c1 [TCMDC-141207] | 30.18 |
| NC(N)=Nc1nccc(NCc2ccccc2)n1 [TCMDC-141971] | 14.91 |
| COc1ccc(-c2ccc(NC(=O)c3ccc(Cl)cc3)cc2)cc1CN1CCNCC1 [TCMDC-133338] | 93.69 |
| Cc1cc(C)cc(Oc2c(C(F)(F)F)oc3c(CN4CC(C)OC(C)C4)c(O)ccc3c2=O)c1 (stereo not drawn) [TCMDC-125695] | -2.168 |
| OCCN1CCN(c2ccc(Nc3ccnc4cc5ccccc5cc34)cc2)CC1 [TCMDC-123915] | 73.35 |
| O=C(O)c1ccc2nc(-c3ccc(-c4ccccc4)cc3)n(C3CCN(Cc4ccc(-c5ncc[nH]5)cc4)CC3)c2c1 [TCMDC-134669] | 12.72 |
| Cc1cc2cc(-c3ccc(CN)cc3)ccc2nc1N [TCMDC-137774] | 101.7 |
| C[C@H](NC(=O)[C@H](Cc1ccccc1)NC(=O)OC(C)(C)C)C(=O)N[C@@H](CC1CCCCC1)C(O)CN (stereo partly drawn) [TCMDC-137178] | -9.62 |
| CC(C)(C)c1ccc(CN2CCCCC(NC(=O)c3cc(-c4ccccc4Cl)cs3)C2)cc1 (centres unmarked) [TCMDC-134467] | -60.63 |
| Cc1cc(OCCCN2CCN(CCN3CCOCC3)CC2)ccc1NC(=O)COc1ccc(Cl)cc1C(=O)c1cc(Cl)cc(C#N)c1 [TCMDC-135999] | 30.59 |
| Cc1cccc2nc(-c3cccc(-c4ccc(CNCCc5ccncc5)cc4)c3)[nH]c12.O=C(O)C(F)(F)F [TCMDC-132846] | -3.628 |
| COc1cccc(C(=O)NCc2cccs2)c1OCc1ccccc1 [TCMDC-141234] | 8.01 |
| CC(C)CN1CCC(COc2ccc3ncn(-c4cc(O[C@H](C)c5ccccc5C(F)(F)F)c(C(N)=O)s4)c3c2)CC1 [TCMDC-135856] | 86.18 |
| COc1cc2c(cc1OC)-c1cc(=Nc3c(C)cc(C)cc3C)n(C)c(=O)n1CC2 [TCMDC-125545] | 16.19 |
| CN(C)CCN1CCN(Cc2cccc(-c3csc(-c4nc5ccccc5[nH]4)c3)c2)CC1 [TCMDC-133793] | 29.26 |
